This is a sample that favours compounds with a hit; in the whole collection about 4.1% have one here.
CSC inhib = cancer stem cell inhibition; cancer stem cell-like cells viability, luminescence; inhibition, % at 7.5 µM; hit rate 1.1% among 300,000; AID 2717; in the data active = inhibition above about 75%; inconclusive = no clear call, values can overlap the other calls; tested in HMLE shEcad cells
Beta apoptosis = blocks beta cell apoptosis | INS-1E cytokine-induced death, ATP luminescence, 48 h; percent of positive-control rescue, neutral wells zero | protection from apoptosis, % (test concentration not listed) | hit rate 0.8% among 300,000;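 active = Every replicate reaches about 75%, or at least half do and their mean reaches it too, limit read from the data; inconclusive = At least half of replicates reach the limit but their mean does not; inactive = Under half of replicates reach the limit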;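 also: higher means more ATP so stronger rescue from cytokine killing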
aSyn UTR inh = 5' untranslated region of α-synuclein, MLPCN primary screen. hit rate 0.82% among 300,000. inhibition, % (tested at 7.5 µM). alpha-synuclein 5'UTR reporter, inhibitor activity; in the data active = inhibition above about 60%; inconclusive = no clear call, values can overlap the other calls;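 also: H4 neuroglioblastoma cells stably carrying SNCA 5'UTR luciferase fusion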
Mdm2 MdmX PPI = disrupts the human Mdm2-MdmX interaction; hit rate 3% among 330,000; O15151+Q00987; inhibition, % at 8 µM; SaOS-2 split-luciferase Mdm2/MdmX complementation, luminescence;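 active = inhibition of at least 50% at 8 µM in the primary screen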
Target sequence (O15151 whole entry, looked up): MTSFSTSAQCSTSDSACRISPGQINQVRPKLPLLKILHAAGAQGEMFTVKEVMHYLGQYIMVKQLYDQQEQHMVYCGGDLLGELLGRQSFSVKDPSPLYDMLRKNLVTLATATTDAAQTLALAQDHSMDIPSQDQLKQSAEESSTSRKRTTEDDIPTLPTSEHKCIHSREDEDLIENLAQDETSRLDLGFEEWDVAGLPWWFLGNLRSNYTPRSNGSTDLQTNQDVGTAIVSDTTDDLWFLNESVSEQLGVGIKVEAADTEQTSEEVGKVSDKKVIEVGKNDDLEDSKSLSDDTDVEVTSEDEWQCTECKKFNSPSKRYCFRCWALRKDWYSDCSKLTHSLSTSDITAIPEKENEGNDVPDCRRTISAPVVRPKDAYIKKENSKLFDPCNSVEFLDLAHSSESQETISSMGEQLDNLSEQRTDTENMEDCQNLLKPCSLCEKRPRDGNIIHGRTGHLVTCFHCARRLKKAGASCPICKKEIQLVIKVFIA
Target sequence (Q00987 whole entry, looked up): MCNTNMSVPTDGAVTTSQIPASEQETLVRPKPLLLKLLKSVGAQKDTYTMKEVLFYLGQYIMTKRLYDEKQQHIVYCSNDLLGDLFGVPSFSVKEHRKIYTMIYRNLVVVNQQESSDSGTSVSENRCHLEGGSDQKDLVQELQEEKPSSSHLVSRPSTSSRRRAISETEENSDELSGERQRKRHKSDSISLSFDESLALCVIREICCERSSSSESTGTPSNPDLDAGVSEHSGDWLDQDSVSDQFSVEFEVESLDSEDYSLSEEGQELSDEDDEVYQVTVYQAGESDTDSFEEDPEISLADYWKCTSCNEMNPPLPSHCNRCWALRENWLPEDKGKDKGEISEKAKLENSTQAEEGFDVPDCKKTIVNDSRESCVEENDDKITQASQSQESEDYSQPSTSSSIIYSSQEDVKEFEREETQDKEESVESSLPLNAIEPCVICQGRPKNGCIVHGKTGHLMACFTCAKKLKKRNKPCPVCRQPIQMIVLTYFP
Bfl-1 A1 inh = inhibitors of the anti-apoptotic protein A1, read as caspase activation | MEF A1-2A-BIM cells, Caspase-Glo 3/7 luminescence, 3 h; percent of clofoctol response, vehicle zero | caspase activation, % (no concentration beside the values) | hit rate 0.066% among 330,000 | AID 2462;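 active = over half of replicate activation scores above 10%, or exactly half above 10 with the replicate mean above 10; inconclusive = replicate mean below 10 yet half the replicates above 10; inactive = over half of replicates below 10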
Mdm2 MdmX conf = confirmation of human Mdm2/MdmX interaction inhibitors; shares compounds with Mdm2 MdmX PPI; Mdm2-MdmX binding, luminescent assay; inhibition, % at 8 µM; hit rate 55% among 10,000; AID 489028; in the data active = inhibition above about 40%
FLuc counter = counter-screen for Mdm2/MdmX inhibitors: full-length luciferase. inhibition, % at 8 µM. hit rate 77% among 6,200. shares compounds with Mdm2 MdmX PPI. AID 504607. SaOS-2 full-length luciferase counterscreen, luminescence;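 active = mean inhibition at 8 µM reaching about 37%, which flags the compound as non-specific, limit read from the data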;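 also: p53-null SaOS-2 cells with luciferase driven by a doxycycline-inducible promoter; compound on cells about two nights before reading with doxycycline added after day one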
Each line names hits and unclear results; the compound was inactive in the other large screens (follow-up assays come after a bar, where shown).

O=C(CCC(=O)N1CCOc2ccc(Cl)cc21)NCCCN1CCN(c2ccccc2F)CC1	none
COc1cc(/C=C2\SC(N)=NC2=O)ccc1O	Mdm2 MdmX PPI 60 (no result: CSC inhib, Beta apoptosis) | Mdm2 MdmX conf 52 | FLuc counter 57
CC(=O)c1c(C)[nH]c(C(=O)NCC2CCCCC2)c1C	none
CN1CCN(c2ccc(Nc3ccnc4cc(Cl)ccc34)cc2)CC1	Mdm2 MdmX PPI 77.5 | Mdm2 MdmX conf inactive | FLuc counter 50.9
COc1ccc(C2C(C#N)=C(N)Oc3cc(N)ccc32)cc1 (stereo not given)	none
Cc1cc(C(=O)NNC(=S)NC2CCCCC2)cs1	none
NC1=NC[C@H](c2ccccc2)N1CCc1cc(C(F)(F)F)cc(C(F)(F)F)c1	Mdm2 MdmX PPI 80 | Mdm2 MdmX conf 68 | FLuc counter 57
O=C(COc1ccc(C(=O)Nc2ccc(Cl)cc2)cc1)NCc1ccccc1	Mdm2 MdmX PPI 62 | Mdm2 MdmX conf inactive
Cc1cccc(NC(=O)CN2C(=O)S/C(=C\c3ccccn3)C2=O)c1	Mdm2 MdmX PPI 84.0 | Mdm2 MdmX conf inactive
CCOc1cc(CNCCO)cc(Br)c1OCc1ccc(Cl)cc1	CSC inhib 85, Mdm2 MdmX PPI 80 | Mdm2 MdmX conf inactive
Cc1ccc(NC(=O)COC(=O)C2=NNC(=O)CC2)c(Br)c1	none (no result: aSyn UTR inh)
CC1=C([N+](=O)[O-])C(c2cccc(Br)c2)C2=C(N1)c1ccccc1C2=O (stereo not given)	aSyn UTR inh 90, Mdm2 MdmX PPI 74 | Mdm2 MdmX conf 66 | FLuc counter 84
CN(C)CCCN(Cc1ccccc1)C(=S)Nc1ccc(SC(F)F)cc1	none
CC1(C)C[C@H]2C3=CCC4[C@@]5(C)CC[C@H](O)[C@](C)(CO)C5CC[C@@]4(C)[C@]3(C)CC[C@@]2(C)[C@H](O)[C@@H]1O (stereo not given in full)	Mdm2 MdmX PPI 87 (no result: CSC inhib, Beta apoptosis, aSyn UTR inh, Bfl-1 A1 inh) | Mdm2 MdmX conf 57 | FLuc counter 60
COc1ccc(NC(=O)c2nnn(CC(=O)Nc3ccc4c(c3)OCO4)c2N)cc1OC	none
C[C@@H]1C=CC(=O)O[C@@H]1c1ccc(Cl)cc1	Mdm2 MdmX PPI 78.9 | Mdm2 MdmX conf 61.0 | FLuc counter inactive
CN(C)S(=O)(=O)c1ccc(NC(=O)c2cc(-c3cccs3)nc3ccccc23)cc1	Mdm2 MdmX PPI 64.0 | Mdm2 MdmX conf 61.8 | FLuc counter 53.0
COc1ccc2cc(S(=O)(=O)NCc3cccnc3)ccc2c1	none
O=C(c1ccc(Cl)c(Cl)c1)N1CCC(=O)N(C(COCc2cccc(C(F)(F)F)c2)Cc2ccccc2)CC1 (stereo not given)	Mdm2 MdmX PPI 50.7 | Mdm2 MdmX conf inactive
COc1ccc(/C=C2\SC(=S)N(CCCC(=O)Nc3ccc(C(=O)O)cc3)C2=O)cc1OC	none
COc1cc(/C=C2/SC(=O)N(Cc3ccccc3Cl)C2=O)ccc1OCc1ccncc1	Mdm2 MdmX PPI 51 | Mdm2 MdmX conf inactive
CC(=O)Nc1cccc(Oc2ccc3c(c2)C(=O)NC3=O)c1	none
C(=N\Nc1nc(-c2ccccc2)cs1)/c1ccncc1	none (no result: Beta apoptosis)
NC1=NC[C@H](Cc2ccc(O)cc2)N1CCCCC1CCCCC1	Beta apoptosis 102, Mdm2 MdmX PPI 50 | Mdm2 MdmX conf inactive
O=C(C[n+]1cccc(Br)c1)c1ccc(-c2ccccc2)cc1	none
CCC(=NCCc1c(C)[nH]c2ccc(OC(F)(F)F)cc12)C1=C(O)CC(c2ccccc2)CC1=O (stereo not given)	aSyn UTR inh 107.0, Mdm2 MdmX PPI 65.7 | Mdm2 MdmX conf 64.0 | FLuc counter 73.0
Cc1ccc(OCC(=O)NCCNC(=O)c2cnccn2)cc1C	none (no result: CSC inhib, Beta apoptosis, Bfl-1 A1 inh)
Cc1ccc(/C=C2\SC(=S)N(CCC(=O)NNC(=O)c3ccc(O)cc3)C2=O)cc1	none
